Assay results as given in the supplement of paper PMC10981050.
“And” between values parts separate entries of the source, which are not always exact repeats. Identical values can stand only once.

What was measured:
Test in all cases: cell viability relative to vehicle control; higher = less cytotoxic
Conditions in all cases: 10 µM
[1] = system: K562
Outline: (§1)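 Each screen used CRISPR-edited mutant and wild-type clones from four leukaemia lines. Compounds were acoustically dispensed at a single 10 µM dose, and CellTiter-Glo luminescence was read after 48 h with the supernatant first removed. Viability was analysed in Genedata Screener and given as percent of the on-plate vehicle control.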

[2] = system: MARIMO
Outline: as §1

[3] = system: MOLM14
Outline: as §1

[4] = system: OCI-AML2
Outline: as §1

Row | SMILES | cell viability ([1]; SRSF2 genotype: SRSF2 P95H/wt) | cell viability ([1]; SRSF2 genotype: SRSF2 wt/wt) [%] | cell viability ([2]; SRSF2 genotype: SRSF2 P95H/wt) [%] | cell viability ([2]; SRSF2 genotype: SRSF2 wt/wt) [%] | cell viability ([3]; SRSF2 genotype: SRSF2 P95H/wt) [%] | cell viability ([3]; SRSF2 genotype: SRSF2 wt/wt) [%] | cell viability ([4]; SRSF2 genotype: P95H/wt) [%] | cell viability ([4]; SRSF2 genotype: wt/wt) [%]
1 | C#CCC(Cc1cnc2nc(N)nc(N)c2n1)c1ccc(C(=O)N[C@@H](CCC(=O)O)C(=O)O)cc1 (some centres undefined) [Pralatrexate(Folotyn)] | 98.1% and 106% | 45.8 | 109 | 108 | 102 | 73.9 | 98.6 | 104
2 | Nc1ccccc1NC(=O)c1ccc(CNc2nccc(-c3cccnc3)n2)cc1 [Mocetinostat (MGCD0103)] | 4.12% and 14.8% | 10.5 | 7.4 | 9.28 | 0.6 | 0.42 | 0.44 | 3.29
3 | Oc1ccc2ccccc2c1N=Nc1ccc(N=Nc2ccccc2)cc1 [Solvent Red 23] | 83.7% and 81.2% | 82 | 82.6 | 90.8 | 76 | 85.3 | 75.3 | 78.7
4 | CC1(C)[C@@H](O[C@H]2O[C@H](C(=O)O)[C@@H](O)[C@H](O)[C@H]2O[C@@H]2O[C@H](C(=O)O)[C@@H](O)[C@H](O)[C@H]2O)CC[C@]2(C)[C@H]3C(=O)C=C4[C@@H]5C[C@@](C)(C(=O)O)CC[C@]5(C)CC[C@@]4(C)[C@]3(C)CC[C@@H]12 [Dipotassium glycyrrhizinate] | 105% and 104% | 102 | 103 | 112 | 103 | 103 | 101 | 105
5 | CCS(=O)(=O)Nc1ccc2[nH]c(O)c(C(=Nc3ccc(CN4CCCCC4)cc3)c3ccccc3)c2c1 [Hesperadin] | 19.5% and 24% | 15.9 | 5.46 | 9.42 | 0.94 | 0.3 | 5.95 | 9.44
6 | OC[C@H]1O[C@@](CO)(OC[C@@]2(OC[C@@]3(OC[C@@]4(O[C@H]5O[C@H](CO)[C@@H](O)[C@H](O)[C@H]5O)O[C@H](CO)[C@@H](O)[C@@H]4O)O[C@H](CO)[C@@H](O)[C@@H]3O)O[C@H](CO)[C@@H](O)[C@@H]2O)[C@@H](O)[C@@H]1O [1F-Fructofuranosylnystose] | 110% and 109% | 104 | 109 | 103 | 103 | 107 | 101 | 108
7 | Cc1cc(C)nc(SCC(=O)Nc2ncc(Cc3cccc4ccccc34)s2)n1 | 79.2% and 84.5% | 75.5 | 78.5 | 86.9 | 41.1 | 42.4 | 61.4 | 66.4
8 | CCN(C(=O)c1c(O)c2c(Cl)cccc2n(C)c1=O)c1ccccc1 | 98.8% and 96.5% | 96.4 | 92.4 | 99.1 | 84.1 | 93.4 | 87.9 | 99.8
9 | O=C(C1CCCCC1)N1CC(=O)N2CCc3ccccc3C2C1 (centres undefined) [Praziquantel (Biltricide)] | 105% and 101% | 102 | 109 | 107 | 111 | 109 | 115 | 103
10 | CCC(CC)n1ccc2c(C(=O)NCc3c(C)cc(C)[nH]c3=O)cc(C#N)cc21 | 107% and 101% | 95.5 | 103 | 112 | 100 | 100 | 95 | 102
11 | Cc1cnc(NC(=O)C2=C(O)c3ccccc3S(=O)(=O)N2C)s1 [Meloxicam (Mobic)] | 98.6% and 90.8% | 90 | 86.4 | 103 | 90.8 | 92.7 | 86.6 | 99.4
12 | CC(=O)CCc1ccc(OC(C)=O)cc1 [Pherocon (4-(4-Acetoxyphenyl)-2-butanone)] | 111% and 109% | 119 | 103 | 107 | 109 | 108 | 119 | 116
13 | CC1(C)OCCn2c1nc1c(N3CCOCC3)nc(-c3cnc(N)nc3)nc12 | 47.1% and 53.8% | 55 | 45.7 | 36 | 27.3 | 23.9 | 11.2 | 19.6
14 | CC1(C)CCC2(C(=O)O)CCC3=C(CCC4C3(C)CCC3C4(C)CC(O)C(O)C3(C)C(=O)O)C2C1 (centres undefined) [Polygalic acid] | 86.1% and 86.3% | 82 | 89.8 | 92 | 87.7 | 87.9 | 83.1 | 95.3
15 | CC[N+](CC)(CC)CCOc1cccc(OCC[N+](CC)(CC)CC)c1OCC[N+](CC)(CC)CC [Gallamine triethiodide (Flaxedil)] | 96% and 97.9% | 91.8 | 101 | 96.8 | 101 | 99.5 | 99 | 95.4
16 | Nc1nonc1C(=Nc1ccc(F)c(Cl)c1)NO | 97% and 107% | 101 | 92 | 97.2 | 93.8 | 100 | 98.2 | 111
17 | CCCCC1=NC2(CCCC2)C(=O)N1Cc1ccc(-c2ccccc2-c2nnn[nH]2)cc1 [Irbesartan (Avapro)] | 85.5% and 88.8% | 86.3 | 88.7 | 101 | 90 | 85.5 | 95.7 | 94.1
18 | COC(=O)N[C@H](C(=O)N1CCC[C@H]1c1nc(-c2ccc3c(c2)O[C@@H](c2ccccc2)n2c-3cc3cc(-c4c[nH]c([C@@H]5CCCN5C(=O)[C@@H](NC(=O)OC)C(C)C)n4)ccc32)c[nH]1)C(C)C [Elbasvir] | 87.7% and 92% | 86.9 | 68.6 | 77.3 | 81.9 | 87.8 | 91 | 88
19 | CC(C)n1c(/C=C/C(O)CC(O)CC(=O)O)c(-c2ccc(F)cc2)c2ccccc21 (centres undefined) [Fluvastatin sodium (Lescol)] | 80.8% and 90.5% | 69.6 | 45.5 | 46.6 | 77.7 | 89.3 | 36.8 | 46.5

Row | SMILES | cell viability ([1]; SRSF2 genotype: SRSF2 P95H/wt) | cell viability ([1]; SRSF2 genotype: SRSF2 wt/wt) [%] | cell viability ([2]; SRSF2 genotype: SRSF2 P95H/wt) [%] | cell viability ([2]; SRSF2 genotype: SRSF2 wt/wt) [%] | cell viability ([3]; SRSF2 genotype: SRSF2 P95H/wt) [%] | cell viability ([3]; SRSF2 genotype: SRSF2 wt/wt) [%] | cell viability ([4]; SRSF2 genotype: P95H/wt) [%] | cell viability ([4]; SRSF2 genotype: wt/wt) [%]
20 | CNC(=O)c1nn(C)c2c1C(C)(C)Cc1cnc(Nc3ccc(N4CCN(C)CC4)cc3)nc1-2 | 34% and 36.5% | 25.2 | 21.4 | 22.6 | 16 | 5.62 | 13.8 | 19.4
21 | CCC(C)CC(C)CCCCCCCCC(=O)NC1CC(O)C(O)NC(=O)C2C(O)CCN2C(=O)C(C(O)CC(N)=O)NC(=O)C(C(O)C(O)c2ccc(O)cc2)NC(=O)C2CC(O)CN2C(=O)C(C(C)O)NC1=O (centres undefined) [Pneumocandin B0] | 96.7% and 91.6% | 90 | 97 | 95.1 | 93.5 | 98.7 | 95.7 | 91.8
22 | COC(=O)c1ccc2c(c1)nc(NC(=O)c1ccccc1)n2CCCc1ccccc1 | 77.8% and 75.4% | 79.5 | 70.1 | 91.6 | 87.9 | 93.7 | 64.5 | 68.7
23 | Cc1cc(O)c2c(c1)C(=O)c1cccc(O)c1C2=O [Chrysophanic acid (Chrysophanol)] | 100% and 95.6% | 100 | 96.9 | 95.8 | 114 | 106 | 89.2 | 83
24 | C[C@H]1C[C@H]2[C@@H]3CCC4=CC(=O)C=C[C@]4(C)[C@@]3(F)[C@@H](O)C[C@]2(C)[C@@]1(O)C(=O)CO [Betamethasone (Celestone)] | 92.1% and 85.8% | 89.5 | 86.1 | 98.4 | 92.8 | 86 | 84.4 | 108
25 | Cc1c[nH]c2nc(Nc3ccc(N4CCN(C)CC4)c(F)c3)nc(-c3cccc(CC#N)c3)c12 | 11.7% and 1.85% | 4.64 | 4.43 | 2.84 | 0.86 | 0.46 | 0.41 | 4.1
26 | O=C1C(=O)N(Cc2ccc(Cl)c(Cl)c2)c2ccccc21 [Apoptosis Activator 2] | 62.4% and 47.9% | 37.7 | 25.5 | 33.1 | 3.92 | 1.81 | 32 | 13.7
27 | Nc1ccc(S(=O)(=O)Nc2ncccn2)cc1 [Sodium sulfadiazine] | 98.3% and 99.1% | 102 | 106 | 97.4 | 98.1 | 102 | 109 | 96.8
28 | CN[C@H]1C(=O)N[C@@H]2Cc3ccc(cc3)Oc3cc4cc(c3O[C@@H]3O[C@H](C(=O)O)[C@@H](O)[C@H](O)[C@H]3NC(=O)CCCCCCCCC(C)C)Oc3ccc(cc3Cl)[C@@H](O)[C@@H]3NC(=O)[C@H](NC(=O)[C@@H]4NC(=O)[C@@H](NC2=O)c2cc(cc(O)c2Cl)Oc2cc1ccc2O)c1ccc(O)c(c1)-c1c(O[C@H]2O[C@H](CO)[C@@H](O)[C@H](O)[C@@H]2O)cc(O)cc1[C@@H](C(=O)NCCCN(C)C)NC3=O [Dalbavancin] | 97.1% and 89.6% | 94.9 | 95.8 | 103 | 96.6 | 97.9 | 86.5 | 106
29 | NC(=O)/C(=C/n1cnc(-c2cc(C(F)(F)F)cc(C(F)(F)F)c2)n1)c1cncnc1 | 3.74% and 12.7% | 11.3 | 15.4 | 17.5 | 0.67 | 0.57 | 1.55 | 4.56
30 | O=c1[nH]nc2c3c(cccc13)N=C(CN1Cc3ccccc3C1)N2 | 69.4% and 77.8% | 66.3 | 93 | 108 | 74.5 | 65.6 | 69.7 | 86.2
31 | CCOC(=O)C1=C(C)NC(C)=C(C(=O)OCC)C1 [Diludine] | 99.6% and 92.2% | 104 | 94.3 | 99.7 | 104 | 99.3 | 99.3 | 93.9
32 | CC(C)Oc1ccc(-c2cnc3c(-c4ccnc5ccccc45)cnn3c2)cc1 | 86.4% and 88.6% | 84.7 | 86.1 | 98 | 84.6 | 90.4 | 82.2 | 78.1
33 | CC1=CCC[C@H](C)C(=O)C[C@@H](C(C)C)C(=O)C1 [Curdione] | 93.2% and 88.9% | 83.8 | 93.8 | 90.8 | 91.2 | 87.5 | 91 | 87.2
34 | COc1cc(N2CCC(N3CCN(C)CC3)CC2)ccc1Nc1ncnc(Nc2ccccc2S(=O)(=O)C(C)C)n1 | 84.8% and 91% | 80.8 | 56.7 | 48.3 | 28.4 | 31.1 | 12.6 | 21.9
35 | O=C(Nc1ccccc1-c1cn2c(CN3CC[C@@H](O)C3)csc2n1)c1ccc2ccccc2c1 | 23.9% and 46% | 39.3 | 57.1 | 65 | 72.4 | 80.5 | 65.3 | 64.4
36 | CCOC(=O)C1=C(COCCN)NC(C)=C(C(=O)OC)C1c1ccccc1Cl (centres undefined) [Amlodipine besylate (Norvasc)] | 79.6% and 95.8% | 84.3 | 76.8 | 78.3 | 54.7 | 59.5 | 36.2 | 44.2
37 | CC(=O)/N=c1/sc(S(N)(=O)=O)nn1C [Methazolamide] | 109% and 102% | 95.2 | 106 | 111 | 98.5 | 102 | 100 | 105
38 | O=c1cc(-c2ccccc2)oc2cc(O)c(O)c(O)c12 [Baicalein] | 81.4% and 80% | 80.5 | 88.2 | 83.8 | 74.8 | 85.2 | 91.2 | 82.6
